# Experimental data from PubChem BioAssay (NCI).
# This is part of a sample that, as a whole, favours compounds with a hit. Of some 83,000 tested, about 20% had one in any assay.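 Values shown are percent growth following 48 h exposure of cells in 96-well plates to a single concentration of compound; below 10 was considered active.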 Values without a mark were called inactive. The source made the active and inactive calls.
# Tested on: COLO 205 colon
# Assay: NCI-60 one-dose screen, 48 h (100 = growth as untreated, 0 = no growth, -100 = all killed)
# Conditions: 10 µM
row,Structure (SMILES),growth
1,CC(C)[N+]1(C)C2CC[C@@H]1CC(OC(=O)C(CO)c1ccccc1)C2 (stereo not given in full),113%
2,Cc1c2c[n+](C(C)C)ccc2c(C)c2c1[nH]c1ccccc12,-6.61% (active)
3,Cc1ccc(-n2c(C)nn3c(=O)c4c5c(sc4nc23)CN(C)CC5)cc1,103%
4,CCCCCCCCCCCCCCCCCC[n+]1ccc2c(C)c3c(c(C)c2c1)c1cc(O)ccc1n3CC,-46.6% (active)
5,Cc1c2cnccc2c(C)c2c1c1cc(O)ccc1n2C(C)C,17.9%
6,COc1ccc(C(=O)CSc2nc(-c3cc(OC)ccc3OC)cc(-c3ccc(OC)cc3)c2C#N)cc1,98.8%
7,CCn1c2ccc(O)cc2c2c(C)c3c[n+](C)ccc3c(C)c21,43.6%
8,Cc1ccccc1N1C(=O)c2cc(S(N)(=O)=O)c(Cl)cc2NC1C (stereo not given),118%
9,N#Cc1c(-c2ccc(Cl)cc2)cc(-c2cc(O)ccc2O)nc1N,97.5%
10,CN1CCc2c(sc3nc4n(-c5ccc(Cl)cc5)c(=O)[nH]n4c(=O)c23)C1,108%
11,Cn1c2ccccc2c2c3[nH][nH]c(=O)c3c3c4ccccc4[nH]c3c21,59%
12,O=C1c2c(c3c4ccccc4n(CCCCCCN4CCOCC4)c3c3[nH]c4ccccc4c23)C(=O)N1O,36%
13,Nc1ccccc1NC(=O)c1ccc(CCCC(=O)Nc2ccc(C3CC3N)cc2)cc1 (stereo not given),-5.7% (active)
14,Nc1nc(-c2cccnc2)nc2c1sc(=S)n2-c1ccccc1,108%
15,Nc1cc(-c2ccncc2)c[nH]c1=O,113%
16,COc1cc2c3c(n([C@H]4CCOC4)c(=O)c2cc1OC)-c1cc2c(cc1C3=O)OCO2,35.8%
17,C=C/C(C)=C/C[C@]1(C)[C@H](C)[C@@H](OC(=O)CCC)[C@H](O)[C@@]23C(=C[C@H](OC)C[C@@H]12)[C@@H](OC(=O)CCC)O[C@H]3OC(C)=O,-53.3% (active)
18,Fc1ccc2[nH]cc(-c3nc(-c4ccsc4)cs3)c2c1,101%
19,CN1CCc2c(sc3nc4n(-c5ccc(Cl)cc5)cnn4c(=O)c23)C1,97.7%
20,O=C(CCCNC(=O)c1nc(-c2ccccc2)n(-c2ccccc2)n1)NO,109%

row,Structure (SMILES),growth
1,Nc1ccc(-c2cccs2)cc1NC(=O)c1ccc(CCCC(=O)Nc2ccc(C3CC3N)cc2)cc1 (stereo not given),73.9%
2,CCOC(=O)c1sc2ncnc(Nc3ccc(NC(=O)Nc4ccc(Cl)cc4)cc3)c2c1C,53%
3,CCNc1nc(C(F)(F)F)nc2c1sc(=S)n2-c1ccccc1,106%
4,COc1ccc([C@H]2[C@H](C(=O)Nc3cccnc3)c3ccccc3C(=O)N2c2ccccc2)cc1,63.2%
5,O=C(CCCCNC(=O)c1nc(-c2ccccc2)n(-c2ccccc2)n1)NO,84.9%
6,COc1cc(CNC(=O)C2CSC3(C)c4ccccc4C(=O)N23)cc(OC)c1OC (stereo not given),105%
7,COc1cc2c3c(n(C4CCNCC4)c(=O)c2cc1OC)-c1cc2c(cc1C3=O)OCO2,-83% (active)
8,C[C@@H](O)[C@H]1C(=O)N2C(C(=O)O)=C(SC3CN[C@H](C(=O)N(C)C)C3)[C@H](C)[C@H]12 (stereo not given in full),113%
9,COc1cc2c3c(n([C@@H]4CCOC4)c(=O)c2cc1OC)-c1cc2c(cc1C3=O)OCO2,38.8%
10,CCOC(=O)c1sc2ncnc(Nc3ccc4c(cnn4C(=O)Nc4ccc(C)c(Cl)c4)c3)c2c1C,110%
11,CN1C(C(=O)Nc2ccccn2)=C(O)c2sc(Cl)cc2S1(=O)=O,105%
12,CCCN1CN2C(=O)N3CN(CCC)CN4C(=S)N(C1)C2C34 (stereo not given),114%
13,COc1ccc(-c2cc(-c3cc(OC)ccc3OC)nc(N)c2C#N)cc1,57.1%
14,c1cncc(-c2csc(-c3c[nH]c4ccccc34)n2)c1,94.9%
15,c1cnc2[nH]cc(-c3nc(-c4ccsc4)cs3)c2c1,117%
16,COc1ccc(-c2nn(-c3cccc(Cl)c3)cc2C=C(C#N)C#N)cc1,-9.68% (active)
17,CCOC(=O)c1sc2ncnc(Nc3ccc4c(cnn4C(=O)Nc4ccccc4)c3)c2c1C,70.1%
18,CCCCCC(=O)O[C@]1(C(C)=O)CCC2C3CCC4=CC(=O)CC[C@]4(C)C3CC[C@@]21C (stereo not given in full),13.3%
19,CCn1cc(CNc2ccc(C(=O)Nc3ccc4ccccc4c3)cc2)c(C)n1,69.2%
20,O=c1[nH]c(=O)n(C2C[C@H](O)[C@@H](CO)O2)cc1C(F)(F)F (stereo not given in full),113%
